Only some compounds are listed: those with a hit (about 7.3% of all), similar ones and a draw of the others.
HCV inhibitor: HCV inhibition; Huh7.5.1 HCVcc-Cre infection, luciferase reporter, 44 h; Potency, µM (doses to about 41.8 µM), for the others: top-dose activity change, negative = inhibition, hits mostly inhibitors; 340,000 compounds, 3.4% hits; AID 651820; also: potency is read from the fitted curve at half-maximal effect
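Luciferase read-out (15 sec integration) after a 15 min room-temperature substrate step quantifies HCVcc-Cre infection. Cells, 1,000 per well, had compound added 4 h post-plating, then virus at ~0.5 moi, and were cultured 44 h.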
AmpC inh detg: AmpC beta-lactamase inhibition with detergent present. AmpC hydrolysis of nitrocefin, absorbance 480 nm, 0.01% Triton. Potency, µM (titrated, usually from 114 µM), for inactives: at the highest dose activity change, negative = inhibition, most hits filed as inhibitors. 370,000 compounds, 0.041% hits. AID 485294;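 also: potency is read from the fitted curve at half-maximal effect; 0% = no-compound wells and -100% = no-enzyme wells; nearly all actives have a fitted effect of over 25% in size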
Target sequence (P00811 whole entry, looked up): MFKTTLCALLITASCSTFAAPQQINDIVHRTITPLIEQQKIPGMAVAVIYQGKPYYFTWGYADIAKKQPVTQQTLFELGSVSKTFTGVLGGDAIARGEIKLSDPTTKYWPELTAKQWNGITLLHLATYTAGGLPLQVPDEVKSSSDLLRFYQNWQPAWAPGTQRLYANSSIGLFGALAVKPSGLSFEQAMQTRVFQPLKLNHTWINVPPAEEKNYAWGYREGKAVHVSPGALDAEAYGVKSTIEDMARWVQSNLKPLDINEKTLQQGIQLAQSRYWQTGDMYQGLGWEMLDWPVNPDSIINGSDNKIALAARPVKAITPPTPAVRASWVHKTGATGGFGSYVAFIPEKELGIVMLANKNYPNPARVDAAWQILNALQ
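AmpC (5.3 nM in the dispensed reagent) in 20 mM phosphate pH 7.0 with 0.01% (detergent screen) or 0.0001% Triton X-100 was preincubated with compounds for 15 min at room temperature. Nitrocefin was then added from an 800 uM solution, and hydrolysis was followed at 480 nm.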
FMDV inh: blocks foot and mouth disease virus. 410,000 compounds, 1.2% hits. AID 1159524. FMDV antiviral cell-based qHTS. Potency, µM (doses to about 57.9 µM), for the others: at the top dose activity change, negative = inhibition, hits mostly inhibitors; calls by dose curve; tested in HEK293T cells; also: read-out not given here; potency is read from the fitted curve at half-maximal effect; nearly all actives have a fitted effect of over 45% in size
HCMV inh: inhibitors of human cytomegalovirus | AID 1259415 | activity change, negative = inhibition, % at 57.5 µM | HFF cells, HCMV-luciferase reporter, 72 h; stronger effect = lower value | 410,000 compounds, 4.5% hits; in the data active = activity change below about -60%; inconclusive = no clear call, values can overlap the other calls; inactive = above about -39%
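Cell-based, HFFs, 1000 cells/well, 16 h 37C; cpds in DMSO + HCMV-luc, MOI 1 PFU/cell; 72 h 37C; OneGlo luminescence after 5 min RT; norm. to buffer vs Salinomycin 10uM.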
AmpC no deterg: inhibitors of E. coli AmpC beta-lactamase without detergent; AmpC nitrocefin hydrolysis, absorbance 480 nm, 0.0001% Triton; Potency, µM (top dose mostly 57.1 µM), without a hit: top-dose activity change, negative = inhibition, usual class: inhibitors; 330,000 compounds, 0.52% hits;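 also: potency is read from the fitted curve at half-maximal effect; plate controls were no compound for no effect and no enzyme for full effect; nearly all actives have a fitted effect of over 20% in size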
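20 mM phosphate pH 7.0 + 0.01% (detergent screen) or 0.0001% Triton X-100; 5.3 nM AmpC reagent; cpd preinc 15 min RT; nitrocefin (800 uM stock) to start; A480 q20 s × 4 min; Activity was normalised to no-enzyme and no-compound control wells.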
An asterisk follows results filed as active; [ ] = remark or other dose. Unless noted, calls follow the shape of the dose curve; as a rule, active = well fitted curve in the direction sought with a large enough effect; inconclusive = small, poorly fitted or top-dose-only effect, or another doubt; inactive = no such curve, though single readings can be large; an effect the other way counts as inactive or inconclusive. Unless noted, % is scaled to controls: 0 for no effect and ±100 for the full control effect.

What do the screens show for `COc1ccc(S(=O)(=O)N(CCc2ccccc2)CC(=O)Nc2cc(C)cc(C)c2)cc1OC`?
AmpC inh detg: -2.9%; FMDV inh: -7.7%; HCMV inh: 7.8

Results for CCOC(=O)c1ccc(NC(=O)c2ccc(CN3CCOCC3)cc2)cc1 ?
HCV inhibitor: inconclusive; AmpC inh detg: 2.1%; FMDV inh: 25.1µM*; HCMV inh: inconclusive; AmpC no deterg: -3.6%

How did CCOc1ccc(-n2c(-c3ccc(Br)cc3)c[n+]3c2CCCCC3)cc1 do in these assays?
HCV inhibitor: -13.9%; AmpC inh detg: -1.2%; FMDV inh: inconclusive; HCMV inh: -98.9*; AmpC no deterg: 18.7%

Results for Cc1ccccc1N=Nc1c(C)[nH]n(-c2ccccc2)c1=O ?
HCV inhibitor: 17.9%; AmpC inh detg: 9.7%; FMDV inh: 20.1%; AmpC no deterg: -9.0%

What do the screens show for `O=C(Cc1ccc(Br)cc1)Nc1cccc(-c2cn3c(n2)SCC3)c1`?
HCV inhibitor: inconclusive; AmpC inh detg: -8.1%; FMDV inh: inconclusive; HCMV inh: -71.4*; AmpC no deterg: inconclusive

Results for O=C(CSc1nc2c([nH]c3ccccc32)c(=O)n1-c1ccccc1F)Nc1cccc(C(F)(F)F)c1 ?
AmpC inh detg: 4.8%; FMDV inh: inconclusive; HCMV inh: -62.4*

How did CCC(C)NC(=O)c1ccccc1-c1ccccc1C(=O)NC(C)CC (stereo not given) do in these assays?
HCV inhibitor: 26.1%; AmpC inh detg: 2.7%; FMDV inh: -8.0%; HCMV inh: 26.9; AmpC no deterg: 119.9%

Results for OC(c1ccccc1)c1nc(-c2csc3ccccc23)cs1 (stereo not given) ?
FMDV inh: 15.3%; HCMV inh: 73.1

How did NC(=O)c1ccccc1NC(=O)c1ccc2c(c1)OCO2 do in these assays?
HCV inhibitor: 0.9%; AmpC inh detg: inconclusive; FMDV inh: 0.0%; HCMV inh: 80.5; AmpC no deterg: 43.2%

How did O=S(=O)(c1ccc(-c2csc(Nc3ccc(Br)cc3)n2)cc1)N1CCCC1 do in these assays?
HCV inhibitor: inconclusive; AmpC inh detg: -9.0%; FMDV inh: inconclusive; HCMV inh: -72.6*; AmpC no deterg: -29.2%

What do the screens show for `O=C(N/N=C/c1cc2c3c(c1O)CCCN3CCC2)c1ccccc1O`?
HCV inhibitor: 3.16µM*; AmpC inh detg: -10.6%; FMDV inh: -8.6%; HCMV inh: -99.9*; AmpC no deterg: -24.6%

What do the screens show for `C[C@@H]1CN([C@H](C)CO)C(=O)c2c(c3ccccc3n2C)-c2ccccc2CO[C@H]1CN(C)Cc1ccc(Oc2ccccc2)cc1`?
FMDV inh: -22.1%; HCMV inh: -19.4

Results for COc1ccc(-c2cc3ccc(OC)cc3cn2)cc1 ?
HCV inhibitor: -5.5%; AmpC inh detg: 1.9%; FMDV inh: -50.3%; HCMV inh: 24.5; AmpC no deterg: -26.9%

What do the screens show for `COc1cc(C2C3=C(COC3=O)Oc3cc4c(cc32)OCO4)ccc1OC(C)=O` (stereo not given)?
HCV inhibitor: -12.4%; FMDV inh: -8.2%; HCMV inh: -27.7

What do the screens show for `CC(=O)Nc1ccc(CNc2nc(NC(C)C)nc3cc(-c4ccccc4)sc23)cc1`?
FMDV inh: 45.6%; HCMV inh: -98.1*

Results for COc1ccccc1C1CN(CCNC(=O)c2ccc3c(c2)OCCO3)Cc2ccccc2O1 (stereo not given) ?
FMDV inh: -4.6%

How did CC(C)C(=O)Nc1nnc(SCC(=O)NCc2cccs2)s1 do in these assays?
HCV inhibitor: 9.1%; AmpC inh detg: -0.4%; FMDV inh: -5.4%; HCMV inh: -91.8*; AmpC no deterg: -8.7%

How did CC(C)c1ccc(NC(=O)CSc2nc(=O)n(Cc3cccnc3)c3c2CCC3)cc1 do in these assays?
AmpC inh detg: -3.5%; FMDV inh: inconclusive; HCMV inh: -107.1*

What do the screens show for `O=C(NCc1cccc(Cl)c1)c1ccc(NC(=O)N2CCSc3ccccc32)cc1`?
AmpC inh detg: 6.4%; FMDV inh: -14.8%; HCMV inh: -5.1

How did CCc1cccc(N=c2c([N+](=O)[O-])nn(-c3ccc4c(c3)OCCO4)n2O)c1 do in these assays?
HCV inhibitor: 10µM*; AmpC inh detg: 2.0%; FMDV inh: inconclusive; HCMV inh: -67.0*; AmpC no deterg: -30.2%

Results for Cc1ccc(C)c(-n2sc3ccc(F)cc3c2=O)c1 ?
HCV inhibitor: inconclusive; AmpC inh detg: -14.1%; FMDV inh: inconclusive; HCMV inh: -86.8*; AmpC no deterg: -33.3%

What do the screens show for `COc1ccc(-n2c(COc3cccc4ccccc34)nnc2SCC#N)cc1`?
HCV inhibitor: inconclusive; AmpC inh detg: 1.8%; FMDV inh: -19.6%; HCMV inh: 18.7; AmpC no deterg: 39.1%

What do the screens show for `O=C(O)/C=C\C(=O)Nc1cccc(NC(=O)c2ccccc2)c1`?
HCV inhibitor: 3.8%; AmpC inh detg: -6.4%; FMDV inh: -6.3%; HCMV inh: -28.6; AmpC no deterg: inconclusive

How did O=C(/C=C/Nc1ccccc1F)c1cccs1 do in these assays?
HCV inhibitor: 8.6%; AmpC inh detg: inconclusive; FMDV inh: 12.6µM*; HCMV inh: 74.1; AmpC no deterg: -22.9%

How did Cc1cc(-n2c(C)c3c(C)nnc(C)c3c2C)ccc1N do in these assays?
HCV inhibitor: -75.8%; AmpC inh detg: inconclusive; FMDV inh: -17.6%; HCMV inh: -61.8*; AmpC no deterg: 55.3%

What do the screens show for `O=C(CCNC(=O)c1ccc(Br)cc1)OCc1ccccc1Cl`?
HCV inhibitor: 15.1%; AmpC inh detg: -16.3%; FMDV inh: -12.8%; HCMV inh: 7.0; AmpC no deterg: -13.0%

Results for COc1ccc(Nc2sc(C(=O)c3ccccc3)c(N)c2C(=O)Nc2cc(C)ccc2C)c(OC)c1 ?
AmpC inh detg: -3.8%; FMDV inh: -8.7%; HCMV inh: -74.1*

How did CCOc1ccc(C(OC(=O)c2ccco2)C(=O)NCc2ccc(C)cc2)cc1 (stereo not given) do in these assays?
HCV inhibitor: -2.7%; AmpC inh detg: inconclusive; FMDV inh: -16.0%; HCMV inh: -74.0*; AmpC no deterg: -13.5%

How did C[C@H](CO)N1C[C@H](C)[C@@H](CN(C)CC2CC2)Oc2c(NC(=O)C3CC3)cccc2C1=O do in these assays?
HCV inhibitor: 25.0%[8.37 µM]; FMDV inh: 32.1%; HCMV inh: 6.1

What do the screens show for `Cc1ccc(NC(=O)CN(CCc2ccccc2)S(C)(=O)=O)cc1`?
HCV inhibitor: 3.7%; AmpC inh detg: -9.1%; FMDV inh: 14.7%; HCMV inh: -0.6; AmpC no deterg: 4.0%

Results for COc1ccc(C(O)c2ncc(-c3ccccc3Cl)[nH]2)cc1 (stereo not given) ?
FMDV inh: 38.1%; HCMV inh: -73.6*

Results for COc1ccc(/C=C2\C(=N)N3N=C(CC(=O)N4CCCCC4)SC3=NC2=O)cc1 ?
HCV inhibitor: 3.4%; AmpC inh detg: 1.3%; FMDV inh: 12.9%; HCMV inh: 11.0; AmpC no deterg: -37.7%

Screening data from PubChem BioAssay.
